# In the supplement of paper PMC9950053:
# Counter-ions that a name gives are not always drawn.
# System: Danio rerio larvae (5 dpf)
# Assay: combined upward orientation toward moving lines (periods 7-14) minus DMSO control (percentage points); higher = more orientation with moving lines than DMSO larvae
# Conditions: 10 µM; exposure time: 3 h pre-incubation + 3 h imaging
# Experimental: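 Wild-type 5 dpf zebrafish larvae (n=48 per drug, 96-well plates, 28.5 °C) were exposed to Tocris FDA-approved library compounds at 10 µM (0.1% DMSO) for 3 h before and 3 h during imaging. Images were taken every 6 s during visual and acoustic stimuli, and larvae were tracked with Z-LaP Tracker. Each measure is the treated-group mean minus the DMSO control mean (n=844), in percentage points. This mapping covers compounds with 5-character plate codes.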
row,Structure (SMILES),combined upward orientation toward moving lines
1,COc1ccc(C(CN(C)C)C2(O)CCCCC2)cc1 (stereo unspecified) [Venlafaxine hydrochloride],0.349
